G9a block – qHTS Assay for Inhibitors of Histone Lysine Methyltransferase G9a. Potency, µM (doses to about 102 µM), inactives show at the highest dose activity, negative = inhibition, actives largely listed as inhibitors. AID 504332, 2011. Histone-lysine N-methyltransferase EHMT2 (Homo sapiens), Q96KQ7. G9a H3K9 monomethylation, AlphaScreen, 2 h. hit rate 8.8% among 350,000; note: % is set by controls: 0 for no effect and ±100 for the full control effect; nearly all actives have a fitted effect of over 75% in size
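Chemiluminescent proximity detection of H3K9 monomethylation, read after 10 min bead incubation in the dark. Reaction: 20 nM G9a, 500 nM biotin-H3K9 peptide, 20 uM SAM cofactor, 2 h, room temperature, following 15 min enzyme-compound preincubation.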
Sfp PPTase inh – qHTS Assay for Inhibitors of Bacillus subtilis Sfp phosphopantetheinyl transferase (PPTase); 4'-phosphopantetheinyl transferase ffp (Bacillus subtilis), Q9F4F7; Biochemical Sfp PPTase activity, qHTS; Potency, µM, inactives show largest response in the series, negative = inhibition, hits mostly inhibitors; hit rate 3.5% among 310,000; AID 1490, 2009;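 note: the enzyme is Sfp with the accession as filed and its product quenches rhodamine fluorescence; 0% = enzyme reaction without inhibitor and -100% = no enzyme wells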
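After 15 min at room temperature with compound, 15 nM Sfp received 5 uM rhodamine-CoA plus 12.5 uM BHQ-2-ybbR (50 mM Hepes pH 7.6, 10 mM MgCl2). Rate came from the fluorescence difference over 30 min, ex 525/em 598 nm.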
PLK1 PBD inh – qHTS for Inhibitors of PLK1-PDB (polo-like kinase 1 - polo-box domain): Primary Screen | Serine/threonine-protein kinase PLK1 (Homo sapiens), P53350 | hit rate 2.8% among 360,000 | AID 720504, 2013 | Potency, µM, inactives show max response, negative = inhibition, actives largely listed as inhibitors | Plk1 PBD binding of FITC phosphopeptide, fluorescence polarization; note: series mostly up to about 57 µM; % is set by controls: 0 for no effect and ±100 for the full control effect; nearly all actives have a fitted effect of over 65% in size
Target sequence (P53350 whole entry, looked up, the tested form may be a part): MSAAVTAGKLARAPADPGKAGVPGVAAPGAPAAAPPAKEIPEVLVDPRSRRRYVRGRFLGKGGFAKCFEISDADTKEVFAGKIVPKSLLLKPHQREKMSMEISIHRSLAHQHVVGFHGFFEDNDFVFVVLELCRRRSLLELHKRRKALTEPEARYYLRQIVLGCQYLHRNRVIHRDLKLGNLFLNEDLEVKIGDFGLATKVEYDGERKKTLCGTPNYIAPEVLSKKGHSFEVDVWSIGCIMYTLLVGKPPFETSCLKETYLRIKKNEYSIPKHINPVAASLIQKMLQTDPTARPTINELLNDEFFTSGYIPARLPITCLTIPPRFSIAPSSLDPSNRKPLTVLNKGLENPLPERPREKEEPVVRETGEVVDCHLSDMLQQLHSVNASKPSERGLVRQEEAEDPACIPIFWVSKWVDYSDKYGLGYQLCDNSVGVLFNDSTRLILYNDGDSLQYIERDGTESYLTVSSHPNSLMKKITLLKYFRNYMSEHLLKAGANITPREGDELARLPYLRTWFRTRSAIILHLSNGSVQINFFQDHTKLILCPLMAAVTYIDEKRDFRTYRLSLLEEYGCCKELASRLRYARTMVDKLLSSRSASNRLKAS
BAZ2B block – qHTS Assay for Inhibitors of BAZ2B; AID 504333, 2011; Bromodomain adjacent to zinc finger domain protein 2B (Homo sapiens), Q9UIF8; Potency, µM (highest dose often 114 µM), for the others: at the highest dose activity change, negative = inhibition, actives largely listed as inhibitors; AlphaScreen BAZ2B-H3K14Ac peptide displacement; hit rate 4.4% among 360,000; note: % is set by controls: 0 for no effect and ±100 for the full control effect; nearly all actives have a fitted effect of over 60% in size
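AlphaScreen displacement: compounds (up to 110uM) incubated 30 min at room temperature with a preformed 50 nM BAZ2B/50 nM biotinylated H3K14Ac peptide complex in PBS pH 7.4 with Tween-20. Donor and acceptor beads at 10 ug/mL final added, 20 min light-protected before reading.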
HP1b binding inh – HTS for Inhibitors of HP1-beta Chromodomain Interactions with Methylated Histone Tails; Chromobox protein homolog 1 (Homo sapiens), P83916; AlphaScreen HP1-beta / biotin-H3K9me3 peptide binding; Potency, µM (top dose mostly 114 µM), inactives show at the highest dose activity change, negative = inhibition, actives largely listed as inhibitors; hit rate 0.56% among 390,000; note: nearly all actives have a fitted effect of over 70% in size
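AlphaScreen: HP1-beta (50 nM) preformed 30 min with biotin-H3(1-18)K9me3 peptide (50 nM) in PBS pH 7.4, 0.01% Tween-20. Compound added for 30 min at RT, then streptavidin donor/nickel chelate acceptor beads (10 ug/mL) for 30 min.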
JMJD2A Tudor inh – qHTS Assay for Inhibitors of JMJD2A-Tudor Domain; Lysine-specific demethylase 4A (Homo sapiens), O75164; AlphaScreen JMJD2A-Tudor / H3K4me3 peptide binding; Potency, µM (top dose mostly 114 µM), without a hit: top-dose activity change, negative = inhibition, usual class: inhibitors; hit rate 4.4% among 390,000; note: % is set by controls: 0 for no effect and ±100 for the full control effect; nearly all actives have a fitted effect of over 50% in size
* = called active by the depositor; ? = inconclusive; / = no result given; [ ] = dose if it differs, or a comment. Hits are enriched below; roughly 12% of the tested compounds scored in any of these assays. Calls come from the whole dose curve; as a rule, active = well fitted curve in the direction sought with a large enough effect; inconclusive = small, poorly fitted or top-dose-only effect, or another doubt; inactive = no such curve, though single readings can be large; an effect the other way counts as inactive or inconclusive. Potency is the fitted concentration of half-maximal effect.

SMILES	G9a block	Sfp PPTase inh	PLK1 PBD inh	BAZ2B block	HP1b binding inh	JMJD2A Tudor inh
Cc1c(Cc2ccccc2)c(=O)oc2c(O)c(O)ccc12	4µM*	-22%	0%	40µM*	?	45µM*
CCCNc1ncccc1C(N)=O	-8%	15%	-7%	7%	11%	-2%
COc1ccccc1NS(=O)(=O)c1cc(NC(=O)c2ccncc2)ccc1N1CCOCC1	?	79µM*	13µM*	6%	?	-32%
Cc1cccc(N2CCN(C(=S)c3ccccc3)CC2)c1	?	?	-15%	-38%	-6%	-33%
O=C(c1cc(-c2ccco2)nn1-c1cccc(Cl)c1)N1CCCCC1	3.2µM*	8.9µM*	27µM*	?	?	25µM*
C=CCc1cc(Cl)ccc1OCCNCCN1CCOCC1	10µM*	?	-12%	32µM*	?	7.9µM*
Cc1ncc(C(O)c2ccccc2)n1Cc1ccccc1 (stereo not given)	/	/	7%	/	/	/
COc1ccc(C(=O)c2cn(Cc3ccccc3F)c3ccc(F)cc3c2=O)cc1	-9%[59 µM]	/	/	79µM*	21%	-22%
Cc1nc(N2CCCC2)c2c(C(=O)Nc3cccc(Cl)c3C)c(C)oc2n1	-30%[59 µM]	/	/	-6%[57.1 µM]	9%	-18%
CCN(CC)S(=O)(=O)c1ccc(O)c(NC(=O)CN2CCc3ccccc3C2)c1	15%	33%	-1%	-3%	34%	9%
CC[C@@H](c1ccccc1)n1c(=O)n2n(c1=O)[C@H]1[C@H](O)[C@H]3O[C@@H]3/C(=N/OCC(C)C)[C@@H]1CC2	/	0%	/	/	/	/
CC(C)/C=N/NC(=O)c1ccc(Cl)cc1	6%[59 µM]	-4%	27µM*	3%	19%	?
Cc1ccc(C)c(NC(=O)CSc2nccn2-c2cccc(C)c2C)c1	18µM*	/	/	10µM*	?	?
CCC(C)NC(=S)N1CCN(Cc2ccccc2)CC1 (stereo not given)	0%	5%	3%	0%	79µM*	?
CC1CCCCN1C(=O)CSc1nnc(CSc2ncccn2)n1C (stereo not given)	/	0%	-21%	8%	30%	5%[57.1 µM]
Cn1c(CC(=O)Nc2ccc(Cl)c(Cl)c2)nnc1SCC(=O)N1CCN(c2ccccc2)CC1	6%	24%	-2%	-10%	4%	-28%
COCCNC(=S)N1CCC2CC1c1cc(-c3ccc4c(c3)OCO4)ccc12 (stereo not given)	/	/	-2%	/	/	/
COc1ccc(N2CC(C(=O)N[C@@H](C)C(=O)N[C@H](CO)c3ccccc3)CC2=O)cc1 (stereo not given in full)	5.6µM*	6%	-5%	-25%	32%	-5%
CC(C)[C@H](NC(=O)C1CC(=O)N(c2ccc3c(c2)OCO3)C1)C(=O)NC1CCCC1 (stereo not given in full)	56µM*	3%	-13%	?	65%	21%
Cc1ccccc1NC1=NCC(c2ccc([N+](=O)[O-])cc2)S1 (stereo not given)	-39%	2%	-9%	-30%	-26%	?
CCCN1C(=O)CC(c2ccco2)Sc2ccccc21 (stereo not given)	?	35µM*	-8%	-13%	-3%	?
COc1cc(CNc2ccc(N3CCN(C(C)=O)CC3)cc2)ccc1OCc1ccccc1	28µM*	-27%	-1%	40µM*	45µM*	45µM*
COc1ccc(CC(=O)Nc2ccc(S(=O)(=O)N(C)C)cc2)cc1OC	9%[12.7 µM]	15%	-5%	3%	30%	1%
Cc1ccc(S(=O)(=O)Nc2ccncc2)c(C)c1	-92%	6%	-5%	-3%	3%	89µM*
COc1ccc(C)cc1NS(=O)(=O)c1ccc2oc(=O)c3ncn(C)c3c2c1	?	/	/	-1%	37%	-16%
SMILES	G9a block	Sfp PPTase inh	PLK1 PBD inh	BAZ2B block	HP1b binding inh	JMJD2A Tudor inh
COc1ccccc1OCC(O)Cn1c(=N)n(Cc2ccccc2)c2ccccc21 (stereo not given)	-26%[12.7 µM]	-12%	-8%	2%	3%	-25%
O=c1[nH]c2ccc(NCc3ccc(-c4cccc(Cl)c4)o3)cc2[nH]1	?	/	/	-10%	18%	-28%
O=C(O)c1ccccc1/C=N/NC(=O)c1cc(-c2ccco2)nc2ccccc12	14µM*	10µM*	?	20µM*	?	50µM*
O=C(Nc1ccc2c(c1)OCO2)c1c[nH]c(=O)n(-c2ccc(F)cc2)c1=O	56µM*	-3%	-13%	35µM*	-32%	?
CSCC[C@H](NC(=O)N1CCn2c1nc1ccccc12)C(=O)N[C@H](Cc1ccccc1)C(=O)O	-4%[12.7 µM]	10%	-10%	?	21%	?
COc1ccccc1C(=O)Nc1ccc(S(=O)(=O)Nc2nc(C)cc(C)n2)cc1	1%[59 µM]	/	/	-11%	38%	-12%
Cc1cc(C(=O)COC(=O)c2cc(O)c3ccccc3c2O)c(C)n1CC1CCCO1 (stereo not given)	10µM*	79µM*	8.4µM*	50µM*	28µM*	32µM*
O=C(CN1CCN(c2ccc(O)cc2)CC1)N(C1CC1)C1CCS(=O)(=O)C1 (stereo not given)	9%[2.33 µM]	/	-7%	6%	?	79µM*
Cc1ccc(CN(C(=O)c2ccc(Cl)c([N+](=O)[O-])c2)C2CCS(=O)(=O)C2)o1 (stereo not given)	25%	17%	24µM*	-22%[57.1 µM]	3%	?
O=C(c1ccc(CSc2ccc(Cl)cc2)o1)N1CCOCC1	/	/	-21%	/	/	/
COc1cc2c(cc1NC(=O)CN1CCN(S(=O)(=O)c3ccccc3F)CC1)oc1ccccc12	6%	-8%	3.4µM*	6%	-7%	-34%[11.4 µM]
COc1cccc(CNC(=O)c2cc(-c3ccc(Cl)cc3)n[nH]2)c1	16%[59 µM]	/	/	1%	50%	-11%
O=C1c2cccnc2C(O)N1Cc1ccco1 (stereo not given)	6%[59 µM]	4%	-16%	10%	12%	-14%
